# Assay outcomes from PubChem.
# Compounds with a hit are over-represented: about 11% of the library has one in this group of screens.
# VDR inhibitor: blocks the human vitamin D receptor. 400,000 tested, 0.93% active. AID 504847. P11473. VDR-SRC2-3 peptide fluorescence polarization, 2 h. Potency, µM, for the others: max response, negative = inhibition, most hits filed as inhibitors; also: % is scaled to controls: 0 for no effect and ±100 for the full control effect
# Target sequence (P11473 whole entry, looked up): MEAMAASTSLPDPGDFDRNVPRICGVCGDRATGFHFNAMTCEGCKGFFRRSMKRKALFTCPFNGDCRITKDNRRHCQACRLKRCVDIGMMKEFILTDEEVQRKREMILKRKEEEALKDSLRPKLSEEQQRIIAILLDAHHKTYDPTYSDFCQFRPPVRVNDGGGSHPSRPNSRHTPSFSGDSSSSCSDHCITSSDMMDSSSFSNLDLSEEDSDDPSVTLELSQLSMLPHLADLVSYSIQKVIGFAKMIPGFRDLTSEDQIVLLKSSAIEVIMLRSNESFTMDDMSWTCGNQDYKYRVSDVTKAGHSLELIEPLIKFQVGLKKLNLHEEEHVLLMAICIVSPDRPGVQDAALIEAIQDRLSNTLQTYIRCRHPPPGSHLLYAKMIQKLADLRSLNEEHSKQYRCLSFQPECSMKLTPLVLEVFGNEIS
#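 FP read-out; VDR + SRC2-3 coactivator peptide; 23 nl compound by pintool; 2 h RT incubation; reagents held at 4 deg C, protected from light.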
# BAZ2B inh: blocks human BAZ2B; Potency, µM (series often up to 114 µM), for inactives: top-dose activity change, negative = inhibition, most hits filed as inhibitors; AID 504333; Q9UIF8; 360,000 tested, 4.4% active; AlphaScreen BAZ2B-H3K14Ac peptide displacement; also: % is scaled to controls: 0 for no effect and ±100 for the full control effect; nearly all actives have a fitted effect of over 60% in size
#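 Inhibition is scored as reduced AlphaScreen emission. The BAZ2B/b-H3(5-23)K14Ac complex (50 nM each) in PBS pH 7.4, 0.01% Tween-20 meets compound (up to 110 uM) for 30 min at RT before bead addition.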
# G9a inh-1: blocks human histone lysine methyltransferase G9a | Q96KQ7 | G9a H3K9 monomethylation, AlphaScreen, 2 h | Potency, µM (doses to about 102 µM), for inactives: at the top dose activity, negative = inhibition, most hits filed as inhibitors | 350,000 tested, 8.8% active; also: % is scaled to controls: 0 for no effect and ±100 for the full control effect; nearly all actives have a fitted effect of over 75% in size
#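 Step 1: enzyme (final 20 nM) with compound, 15 min RT. Step 2: substrate peptide 500 nM and SAM 20 uM, 2 h RT. Step 3: anti-H3K9me1 antibody and AlphaScreen beads, 10 min, then plate read.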
# PLK1 PBD inh: PLK1 (human) polo-box domain binding inhibition | P53350 | Plk1 PBD binding of FITC phosphopeptide, fluorescence polarization | Potency, µM, without a hit: max response, negative = inhibition, actives largely listed as inhibitors | 360,000 tested, 2.8% active | AID 720504; also: series mostly up to about 57 µM; % is scaled to controls: 0 for no effect and ±100 for the full control effect; nearly all actives have a fitted effect of over 65% in size
# HP1b chromo inh: blocks HP1-beta chromodomain binding to methylated histone tails | AlphaScreen HP1-beta / biotin-H3K9me3 peptide binding | Potency, µM (top dose mostly 114 µM), for the others: top-dose activity change, negative = inhibition, hits mostly inhibitors | AID 540317 | 390,000 tested, 0.56% active | P83916; also: nearly all actives have a fitted effect of over 70% in size
# Target sequence (P83916 whole entry, looked up): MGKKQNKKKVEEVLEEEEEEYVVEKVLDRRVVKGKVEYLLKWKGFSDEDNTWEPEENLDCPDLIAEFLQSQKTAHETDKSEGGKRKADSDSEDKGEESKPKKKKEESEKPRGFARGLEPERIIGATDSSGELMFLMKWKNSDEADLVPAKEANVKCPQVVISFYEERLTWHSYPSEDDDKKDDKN
#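 AlphaScreen: HP1-beta (50 nM) preformed 30 min with biotin-H3(1-18)K9me3 peptide (50 nM) in PBS pH 7.4, 0.01% Tween-20. Compound added for 30 min at RT, then streptavidin donor/nickel chelate acceptor beads (10 ug/mL) for 30 min.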
# JMJD2A Tudor: blocks the human JMJD2A Tudor domain | AlphaScreen JMJD2A-Tudor / H3K4me3 peptide binding | Potency, µM (highest dose often 114 µM), without a hit: top-dose activity change, negative = inhibition, usual class: inhibitors | 390,000 tested, 4.4% active | AID 504339; also: % is scaled to controls: 0 for no effect and ±100 for the full control effect; nearly all actives have a fitted effect of over 50% in size
# G9a inh-2: confirmation of human histone methyltransferase G9a inhibitors; shares compounds with JMJD2A Tudor; G9a H3K9 monomethylation, AlphaScreen, 2 h; Potency, µM, most hits filed as inhibitors; 370 tested, 89% active; AID 588344; also: nearly all actives have a fitted effect of over 65% in size
# VDR inh confirm: confirmation of human vitamin D receptor inhibitors; shares compounds with VDR inhibitor; VDR-coactivator inhibition assay, qHTS confirmation; Potency, µM, usual class: inhibitors; 840 tested, 89% active; AID 602199
# VDR FP fluor: confirmation of human VDR-coactivator binding inhibitors, fluorescein label; shares compounds with VDR inhibitor; VDR-coactivator binding, fluorescein fluorescence polarization; Potency, µM (top dose mostly 57.1 µM), without a hit: top-dose activity change, negative = inhibition, usual class: inhibitors; 840 tested, 48% active
# VDR bla: confirmation of human vitamin D receptor inhibitors in reporter cells; shares compounds with VDR inhibitor; VDR beta-lactamase reporter cells, FRET ratio; cells co-treated with VDR agonist LG190178; Potency, µM (doses to about 46.1 µM), without a hit: at the top dose activity change, negative = inhibition, most hits filed as inhibitors; 840 tested, 23% active; also: % is scaled to controls: 0 for no effect and ±100 for the full control effect
# VDR cytotox: cytotoxic in counter-screen for VDR inhibitors. shares compounds with VDR inhibitor. cytotoxicity counter-screen, cell viability, qHTS. Potency, µM (series often up to 48.3 µM), inactives show at the highest dose activity change, negative = cytotoxicity, usual class: cytotoxic. 840 tested, 18% active. AID 602204;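 also: plate controls were DMSO for no effect and high-concentration cycloheximide for full effect; nearly all actives have a fitted effect of over 75% in size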
# * marks the source's active call; other numbers are inactive results; u = inconclusive; x = not tested or not shown; ! = not confirmed by another sample; [ ] = dose if it differs, or a comment. Calls follow the shape of the dose curve; as a rule, active = well fitted curve in the direction sought with a large enough effect; inconclusive = small, poorly fitted or top-dose-only effect, or another doubt; inactive = no such curve, though single readings can be large; an effect the other way counts as inactive or inconclusive. Potency is read from the fitted curve at half-maximal effect.
SMILES,VDR inhibitor,BAZ2B inh,G9a inh-1,PLK1 PBD inh,HP1b chromo inh,JMJD2A Tudor,G9a inh-2,others
CC(=O)Nc1ccc(S(=O)(=O)NC2(C(F)(F)F)NC(=O)N(CC(C)C)C2=O)cc1 (stereo not drawn),10%,5%,-36%,-9%,4%,-14%,x,
COc1ccc2c(c1)c1c(c(=O)n(Cc3ccccc3)c(=O)n1CC(=O)Nc1c(C)cccc1C)n2C,14%,1%,u,x,53%,3%,x,
CCn1cnc2cc(NCc3nc4ccccc4n3C)ccc21,1%,u,2.5µM*,-9%,-4%,-35%,u,
COc1ccccc1NC(=O)c1c(NCc2ccc(C)o2)sc2c1CCCCC2,u,u,1.3µM*,x,u,45µM*,3.6*,
COc1ccc(N2CCC(CNC(=O)Nc3ccc(Cl)cc3)C2)cc1 (stereo not drawn),-22%,-34%,0.71µM*,-4%,u,u,0.5*,
COc1ccc(C(=O)N2CCC3(CC2)CCN(c2ncccn2)CC3)cc1,3%,x,-5%[12.7 µM],x,x,x,x,
O=C1Nc2ccccc2C1c1ncc(C(F)(F)F)cc1Cl (stereo not drawn),-12%,-2%,8%[2.33 µM],-8%,62%,-4%,x,
COc1ccc(OC)c(NC(=O)CSc2ccc(-c3cccs3)nn2)c1,5%,-19%,2.8µM*,x,-15%,u,10*,
Cc1oc(-c2ccccc2)cc1C(=O)Nc1ccc(N(C)C)cc1,4%,20µM*,2.2µM*,-1%,u,50µM*,1.8*,
COc1ccc(N2CCC(CNC(=O)Nc3cccc(OC)c3)C2)cc1 (stereo not drawn),-11%,32µM*,u,-9%,16µM*,40µM*,1.6*,
O=C(Cn1cc(C(F)(F)F)ccc1=O)Nc1cccc(S(=O)(=O)N2CCOCC2)c1,4%,-4%,15%[59 µM],-6%,13%,-7%,x,
O=C(Cc1ccccc1)Nc1sc2c(c1C(=O)Nc1ccc(Cl)cc1)CCCC2,28µM*,u,0.32µM*,x,u,u,1.8*,VDR inh confirm=3.2*;VDR FP fluor=2.2µM*;VDR bla=-13%;VDR cytotox=7%
COc1ccc(N2CC(C(=O)Nc3ccc(S(=O)(=O)N4CCCC4)cc3)CC2=O)cc1 (stereo not drawn),18%,-14%,-7%,3%,16%,-13%,x,
Cc1onc(-c2ccccc2)c1C(=O)Nc1nnc(COc2ccc(Cl)cc2)s1,20µM*,-35%,u,1.3µM*,u,u,0.8*,VDR inh confirm=6.7*;VDR FP fluor=u;VDR bla=-5%;VDR cytotox=-18%
Cc1ccc(C)c(S(=O)(=O)Nc2ccc(C(=O)NCCCN(C)C)cc2)c1,x,x,x,-3%,x,x,x,
O=C(C1CC12CCCC2)N1CCC(CO)(Cc2ccccc2Cl)CC1 (stereo not drawn),1%,-3%,8%,-9%,37%,-11%,x,
Fc1cccc(Cl)c1CNc1ccc(N2CCCC2)cc1,50µM*,13µM*,1.8µM*,21µM*,25µM*,20µM*,5.6*,VDR inh confirm=12*;VDR FP fluor=13µM*;VDR bla=-16%;VDR cytotox=u
COc1ccc2oc(=O)c(C(=O)NCc3ccccc3)cc2c1,2%,2%,32%,-3%,34%,-10%,x,
CCn1cnc2cc(NCc3ccc(C)cc3)ccc21,1%,u,1.6µM*,0%,-10%,u,4.5*,
COc1ccc(-n2nc3cc(C)c(N)cc3n2)cc1Cl,-21%,79µM*,0.71µM*,-12%,15%,56µM*,0.5*,
Cn1c(SCC(=O)NCc2ccccc2)nnc1-c1ccc(NC(=O)CCc2ccccc2)cc1,6%,u,u,-10%,20%,-13%,11*,
COc1cc(C)ccc1OCCSc1nnc(-c2ccc(C)cc2)o1,-6%,82%,-49%[59 µM],x,72%,53%,x,
CC(C)Oc1ccc(C(=O)NC2(C(F)(F)F)NC(=O)N(CCCc3ccccc3)C2=O)cc1 (stereo not drawn),-3%,-4%,-17%,-9%,-11%,-29%,x,
CCOc1ccc(S(=O)(=O)Nc2nc3ccccc3nc2N2CCN(C)CC2)cc1,21%,-28%,u,-1%,30%,-12%,u,
CC(NC(=O)COC(=O)CNC(=O)c1ccccc1Cl)C1CC2CCC1C2 (stereo not drawn),-24%,6%,-4%[2.33 µM],-14%,17%,-19%,x,
SMILES,VDR inhibitor,BAZ2B inh,G9a inh-1,PLK1 PBD inh,HP1b chromo inh,JMJD2A Tudor,G9a inh-2,others
Cc1ccc(OCC(=O)Nc2cccc(-c3nc4ccccc4s3)c2)cc1,0%,1%,2.5µM*,x,-14%,-12%,11*,
CC(NC(=O)COC(=O)/C=C/c1cccc(C(F)(F)F)c1)c1ccccc1 (stereo not drawn),11%,6%,-12%[59 µM],0%,30%,-3%,x,
CCC(Sc1nnnn1C)C(=O)Nc1ccc(C(C)=O)cc1 (stereo not drawn),18%,u,u,-16%,7%,-3%,11*,
Cc1cccc(C(=O)Nc2ccc(N3CCN(c4ccc(F)cc4)CC3)c(C(=O)O)c2)c1,5%,-4%,6%[59 µM],x,17%,u,x,
COC(=O)c1ccccc1NC(=O)CSc1nc2sc3c(c2c(=O)[nH]1)CCCC3,14µM*,u,u,x,u,56µM*,4.1*,VDR inh confirm=u;VDR FP fluor=4µM*;VDR bla=3%;VDR cytotox=4%
CCOc1ccc(CNc2ccc3c(c2)ncn3C)cc1,-17%,u,u,-12%,-18%,u,1.8*,
O=C(Nc1cccc(S(=O)(=O)N2CCCCC2)c1)c1ccc2c(=O)n3c(nc2c1)CCCCC3,2%,9%,u,5%,4%,-24%,x,
